PubChem BioAssay AID602393 (Broad Institute, 2012)
The whole screen tested about 350,000 compounds, of which about 7,000 (2%) were called active. Cut-off read from the data, not from the text of the source: active = activation above about 40%; inconclusive = no clear call, values can overlap the other calls; inactive = below that. The full list was thinned out, with actives kept by preference.

Experiment: Bmi1 luciferase reporter increase in mESCs, primary screen, esBAF inhibitor project, mouse ES cells, Bmi1 luciferase knock-in, single point (AID 602393);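 note: 0% = median of the plate's neutral control wells and 100% = double that signal; a rise in the Bmi1 reporter signal indicates esBAF inhibition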
Conditions: 24 h, at 12.5 µM, stronger effect = higher value, 100% = twice the neutral-well signal

Reporter increase, active:
COc1ccc(-c2csc(Nc3cccc(C)n3)n2)cc1OC 86.6%, O=C(Nc1ccc(N2CCOCC2)cc1)c1ccc(-c2ccccc2[N+](=O)[O-])o1 22.9%, CCc1sc(C(=O)N2CCN(CC(=O)Nc3cccc(F)c3)CC2)cc1C 79.7%, O=C(Nc1ccc(Cl)cc1)c1csc([C@H]2C[C@H](O)[C@@H](CO)O2)n1 67.4%, Fc1ccc2nc(N3CCCCC3)sc2c1 45.1%, OC(c1ccccc1)c1nc(-c2cnc3ccccc3c2)cs1 (stereo unspecified) 50.7%, N#C/C=C1\Sc2ccccc2C(=O)N1CC(=O)N1CCN(S(=O)(=O)c2ccccc2)CC1 76.9%, O=C(CN1CCCCCC1)Nc1ccc(Br)cc1Br 56.9%, O=C(c1cccs1)N1CCCC(c2nc(-c3ccc(F)cc3)no2)C1 (stereo unspecified) 51.6%, O=c1c2ccccc2nnn1CSc1nnnn1-c1ccccc1 57.4%

Reporter increase, inactive:
O=C(CSc1nc2ccccc2o1)N/N=C/c1ccccc1C(=O)O 28.5%, CCS(=O)(=O)Nc1ccc2c(c1)C(=O)N(C)[C@@H]1CC[C@H](CC(=O)N3CCCCC3)O[C@@H]1CO2 -2.06%, O=C(Nc1cccc(Cl)c1Cl)c1ccccc1NC(=O)C1CC=CCC1C(=O)O (stereo unspecified) 5.49%, O=C(Nc1cccc(Cl)c1)N1C[C@@H]2[C@H](c3ccccc31)[C@H](CO)N2C(=O)C1CC1 -2.51%, COc1ccc(NC(=O)N(C)C[C@@H]2OCc3ccccc3-c3c(n(C)c4ccccc34)C(=O)N([C@H](C)CO)C[C@H]2C)cc1 -4.05%, CO[C@@H](CN(C)S(=O)(=O)c1ccc(F)cc1)[C@H](C)CN(C(=O)Nc1ccccc1F)[C@@H](C)CO 7.4%, COc1ccc(-c2cn3ccc(C)cc3n2)cc1 -61.7%, COc1cc(C(O)c2nc(-c3cccc(C(=O)O)c3)cs2)ccc1F (stereo unspecified) 4.68%, O=C(NCCc1cccc(F)c1)C1CCCN(c2nc3ccccc3s2)C1 (stereo unspecified) 3.83%, O=C(c1ccco1)N1CCN(C(=O)c2ccc(COc3ccc(F)cc3)o2)CC1 -8.59%, C/C(=N\c1nc2ccccc2n1C)c1cc(Cl)ccc1O -2.25%, COC(=O)C[C@H]1CC[C@H](NC(=O)c2ccccc2)[C@@H](CO)O1 -1.98%, CCOC(=O)C1(CCOc2ccccc2)CCN(Cc2cc(OC)cc(OC)c2)CC1 -7.06%, CCNC(=O)[C@@H]1[C@@H](CO)[C@@H]2Cn3c(ccc(-c4ccncc4)c3=O)[C@@H]2N1Cc1cc(F)ccc1F -2.84%, CN(c1cccc(NC(=O)c2ccc(CN3CCc4ccccc4C3)cc2)c1)S(C)(=O)=O -0.323%, Cc1noc(C)c1S(=O)(=O)N(C)C[C@H]1Oc2ccc(NC(=O)Cc3ccccc3)cc2CC(=O)N([C@@H](C)CO)C[C@H]1C 6.49%, C[C@H](CO)N1C[C@H](C)[C@@H](CN(C)Cc2ccccc2)OCCCC[C@H](C)Oc2ccc(NC(=O)Cc3ccccc3)cc2C1=O 1.95%, COCCN1CCN(C(=O)c2cc(COc3ccc(F)cc3Cl)on2)CC1 -1.67%, O=C(COC(=O)c1ccc(O)cc1O)NC(=O)c1ccccc1 -3.35%, C/C=C/c1ccc([C@@H]2[C@@H](CN(C)C(C)=O)N(C(=O)C3CC3)[C@H]2CO)cc1 -1.72%, CCN1[C@@H]2c3cccc(=O)n3C[C@H]1[C@H](CO)[C@H]2C(=O)NC1Cc2ccccc2C1 -2%, CN(Cc1ccccc1)C(=O)CSc1nc2ccccc2[nH]1 36%, C[C@@H]1CN([C@@H](C)CO)C(=O)c2cc(C#CCc3ccccc3)cnc2O[C@@H]1CN(C)C(=O)C1CCOCC1 -0.454%, Cc1ccc(C(=O)NC(=S)Nc2ccc(N3CCOCC3)cc2)cc1 5.69%, COCC(=O)Nc1ccc2c(c1)C(=O)N(C)[C@@H]1CC[C@H](CC(=O)NCC3CC3)O[C@@H]1CO2 -2.01%, CCCNC(=S)N1CCC(NC(=O)c2ccc(OC)cc2)CC1 4.39%, O=C(C[C@H]1C[C@H]2c3cc(NC(=O)C4CCOCC4)ccc3O[C@H]2[C@@H](CO)O1)NCC1CC1 0.385%, COc1ccc(S(=O)(=O)N(C)C[C@@H]2Oc3ncc(C#Cc4ccc(F)cc4)cc3C(=O)N([C@H](C)CO)C[C@@H]2C)cc1 3.53%, Cc1ccc(S(=O)(=O)NCC[C@H]2CC[C@@H](NC(=O)C3CCOCC3)[C@@H](CO)O2)cc1 -2.84%, O=C(CCNC(=O)c1ccccc1Cl)NCc1ccco1 -4.58%, Cc1ccc(C(=O)Nc2ncccc2C)cc1S(=O)(=O)N1CCOCC1 3.68%
